Test results taken from PubChem BioAssay (NCI).
Compounds without any hit were thinned out: in the full panel of roughly 83,000, 20% have a hit.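 48-hour exposure, single concentration, 96-well plates; percent growth endpoint where 0 means no net growth. Active: below 10.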 Calls of active or inactive are those of the source.

Experiments:
Assay in all cases: NCI-60 one-dose screen, 48 h (100 = growth as untreated, 0 = no growth, -100 = all killed)
Details in all cases: 10 µM unless noted
[1] = tested on: SK-MEL-2 melanoma
[2] = tested on: EKVX NSCLC
[3] = tested on: SN12C renal
[4] = tested on: UO-31 renal
[5] = tested on: TK-10 renal
[6] = tested on: ACHN renal
[7] = tested on: CAKI-1 renal
[8] = tested on: A498 renal
[9] = tested on: CCRF-CEM leukemia
[10] = tested on: MOLT-4 leukemia

Measured: growth

N#Cc1c(NC(=O)c2ccc([N+](=O)[O-])o2)[n+]([O-])c2cc(F)c(F)cc2[n+]1[O-]
inactive: [1] 34.6% | [2] 149% | [3] 108% | [4] 40.8% | [5] 179% | [6] 109% | [7] 113% | [8] 151% | [9] 100% | [10] 120%

O=P([O-])(O)OP(=O)([O-])O.[NH-][C@H]1CCCC[C@@H]1[NH-].[OH-].[OH-].[Pt+4]
inactive: [1] 117% | [2] 100% | [3] 105% | [4] 96.6% | [5] 102% | [6] 86.3% | [7] 94.8% | [8] 81.7% | [9] 98.4% | [10] 87.8%

C=C1C(=O)O[C@H]2[C@H]1CC/C(Cn1cc(-c3ccc(N)cc3)nn1)=C\CC[C@@]1(C)O[C@@H]21
active: [2] -19.9% | [3] -7.63% | [4] -74.3% | [6] 3.22% | [9] -17.7% | [10] 5.77%
inactive: [1] 41.9% | [5] 17.9% | [7] 16.7% | [8] 44.1%

CCO/C=N/NC(=O)c1ccncc1
inactive: [1] 102% | [2] 102% | [3] 111% | [4] 98.9% | [5] 103% | [6] 108% | [7] 100% | [8] 104% | [9] 106% | [10] 107%

O=C(/C=C/CN1CCOCC1)Nc1cc2c(Nc3cccc(Cl)c3F)ncnc2cc1OCCOC(F)F
active: [8] 7.02%
inactive: [1] 95.9% | [2] 29.5% | [3] 61.8% | [4] 36.8% | [5] 57.3% | [6] 22.2% | [7] 24.9% | [9] 102% | [10] 77.3%

CCCCCCCCCCC/C=C\C[C@H](O)C/C=C1/C(=O)C=C[C@@H]1C/C=C\CCCC(=O)OC
active: [1] -24.4% | [2] 1.38% | [3] -24.7% | [4] -63% | [5] 0.114% | [6] -20.1% | [10] -0.235%
inactive: [7] 13.8% | [8] 99.7% | [9] 12.2%

CC(Cc1nnc(SCC(=O)Nc2ccc(I)cc2)n1N)c1ccccc1 (stereo not given)
inactive: [1] 69.8% | [2] 82.5% | [3] 98.4% | [4] 74.1% | [5] 89.9% | [6] 86.5% | [7] 104% | [8] 99.9% | [9] 54.9% | [10] 93.4%

Nc1cccc2c1CN(C1CCC(=O)NC1=O)C2=O (stereo not given)
inactive: [1] 113% | [2] 94.7% | [3] 106% | [4] 101% | [5] 132% | [6] 105% | [7] 95.6% | [8] 84.8% | [9] 98.7% | [10] 95.1%

CCC(c1ccc(OC)cc1)C(CC)c1ccc(O)c(CN2CCCC2)c1 (stereo not given)
inactive: [2] 11.3% | [3] 23.3% | [4] 15% | [5] 54.5% | [6] 39.3% | [7] 32.6% | [9] 19.7%
active: [1] -37.6% | [8] -5.74% | [10] 1.69%

CCCC1OC(c2ccc(C(C)C)cc2)OCC1CC (stereo not given)
inactive: [1] 98.4% | [2] 101% | [3] 105% | [4] 101% | [5] 97.1% | [6] 99.5% | [7] 90.9% | [8] 94.4% | [9] 95.9% | [10] 93.3%

COC(=O)CCCCCN=Cc1c(O)c(O)c(C(C)C)c2cc(C)c(-c3c(C)cc4c(C(C)C)c(O)c(O)c(C=NCCCCCC(=O)OC)c4c3O)c(O)c12
inactive: [1] 10.4% | [2] 21.7% | [3] 19.8% | [4] 19.5% | [6] 15.5% | [7] 55.6% | [8] 35.1% | [9] 18.1% | [10] 13.6%
active: [5] 3.95%

O=C1C2=C(C(=O)c3c(O)ccc(O)c31)N(c1cccnc1)Cc1ccccc1O2
active: [1] -42.6% | [2] 2.08% | [3] -43.8% | [4] -83.5% | [5] -99.2% | [6] -85.4% | [7] -96.2% | [9] -1.32% | [10] -18.5%
inactive: [8] 99%

CSc1ccccc1C#C/C=C\C#Cc1ccccc1N1CCCCC1=O
inactive: [1] 70.8% | [2] 91.5% | [3] 98.3% | [4] 34.6% | [5] 151% | [6] 97.7% | [7] 95% | [8] 107% | [9] 60% | [10] 104%

Cc1ccc2c(c1)C(C)Cc1c(N(C)C)ncnc1N2C (stereo not given)
active: [8] -9.12%
inactive: [1] 30% | [2] 27.2% | [3] 44.9% | [4] 59.1% | [5] 14.1% | [6] 53.3% | [7] 35.2% | [9] 21.4% | [10] 30.6%
